Results published in PubChem BioAssay.
A number with no mark means an inactive call. For some assays here: Entries with a potency or affinity are not part of this list. The source made the active and inactive calls. Unless noted, the rule behind the calls is not given here.

Legend:
[1] = antimalarial activity against Dd2 strain (AID 2302;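 active = growth inhibition above 50% at the single 2 µM test dose, taken to imply half-maximal potency below 2 µM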;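 note: 0% = DMSO untreated growth and 100% = chloroquine plus artemisinin killed control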); details: P. falciparum Dd2 in RBCs, LDH growth readout, 72 h; at 2 µM; stronger effect = higher value
[2] = HepG2 cytotoxicity, primary screen, cytotoxicity control for P. falciparum antimalarial project, cell-based, ATP luminescence (AID 2303;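 active = inhibition above 50%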;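 note: 0% = DMSO wells and 100% = digitonin-killed cells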); details: HepG2 viability, 24-48 h, at 10 µM, stronger effect = higher value
[3] = target: L-lactate dehydrogenase (Plasmodium falciparum (isolate CDC / Honduras)) (UniProt Q27743); test: PfLDH activity inhibition – cell lysate, 3D7 strain, counter-screen for P. falciparum growth inhibition project (AID 2304);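 note: 0% = vehicle and 100% = reference inhibitor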; details: P. falciparum 3D7 crude extract, LDH APAD/NBT absorbance; at 2 µM; stronger effect = higher value
[4] = inhibition of 3D7 malaria parasite growth – strain 3D7 (AID 2306);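 note: 0% = DMSO wells and 100% = chloroquine plus artemisinin control wells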; details: P. falciparum 3D7 erythrocytic growth, LDH absorbance, 72 h; at 2 µM; stronger effect = higher value
[5] = target: Calcium-dependent protein kinase 1 (Plasmodium falciparum (isolate 3D7)) (UniProt P62344); test: PfCDPK1 kinase inhibitors, biochemical, TCAMS library (AID 1159585; cut-off not given, nearly all actives have IC50 up to about 0.98 µM;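 note: inhibitors leave more ATP so luminescence rises with inhibition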); details: recombinant PfCDPK1, Kinase-Glo ATP depletion luminescence
[6] = target: Plasmodium falciparum protein kinase 6 (PK6, PF3D7_1337100) (UniProt Q8IDW1); test: PfPK6 kinase inhibitors, biochemical, TCAMS library (AID 1159586); details: recombinant PfPK6, Kinase-Glo ATP depletion luminescence
[7] = target: Protein kinase 7 (PK7), Plasmodium falciparum 3D7 (PF3D7_0213400) (UniProt Q7YTF7); test: inhibition of Plasmodium PK7 catalytic activity – biochemical, TCAMS antimalarial set, Kinase-Glo luminescence (AID 1159587); details: recombinant PfPK7, Kinase-Glo ATP depletion luminescence
[8] = target: Calcium-dependent protein kinase 4 (Plasmodium falciparum (isolate 3D7)) (UniProt Q8IBS5); test: PfCDPK4 kinase inhibitors, biochemical, TCAMS library (AID 1159588; cut-off not given, nearly all actives have IC50 up to about 0.91 µM); details: recombinant PfCDPK4, Kinase-Glo ATP depletion luminescence
Chain of Calcium-dependent protein kinase 4 (Plasmodium falciparum (isolate 3D7)) (Q8IBS5 whole entry, looked up): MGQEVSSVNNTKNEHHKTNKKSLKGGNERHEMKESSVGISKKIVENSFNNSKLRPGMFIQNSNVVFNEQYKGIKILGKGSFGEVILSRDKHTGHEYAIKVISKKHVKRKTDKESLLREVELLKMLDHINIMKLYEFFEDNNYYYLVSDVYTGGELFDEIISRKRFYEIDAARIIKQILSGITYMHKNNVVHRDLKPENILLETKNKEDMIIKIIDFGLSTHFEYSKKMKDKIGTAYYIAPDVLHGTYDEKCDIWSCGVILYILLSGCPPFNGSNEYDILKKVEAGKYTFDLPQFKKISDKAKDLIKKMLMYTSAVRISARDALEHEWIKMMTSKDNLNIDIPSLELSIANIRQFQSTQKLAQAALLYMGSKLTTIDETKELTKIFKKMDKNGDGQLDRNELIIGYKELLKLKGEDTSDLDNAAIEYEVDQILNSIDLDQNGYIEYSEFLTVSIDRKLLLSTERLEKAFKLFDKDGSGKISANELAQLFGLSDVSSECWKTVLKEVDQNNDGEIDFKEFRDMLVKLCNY

Chain of L-lactate dehydrogenase (Plasmodium falciparum (isolate CDC / Honduras)) (Q27743 whole entry, looked up): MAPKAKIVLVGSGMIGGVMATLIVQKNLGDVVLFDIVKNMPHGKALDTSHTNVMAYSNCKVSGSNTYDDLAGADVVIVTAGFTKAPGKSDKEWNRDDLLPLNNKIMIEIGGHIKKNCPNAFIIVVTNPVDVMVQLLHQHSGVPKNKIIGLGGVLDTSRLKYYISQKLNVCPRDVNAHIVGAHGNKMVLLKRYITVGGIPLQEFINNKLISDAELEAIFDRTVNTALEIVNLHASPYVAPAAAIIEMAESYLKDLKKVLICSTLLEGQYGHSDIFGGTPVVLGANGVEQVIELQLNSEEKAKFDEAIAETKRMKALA
Chain of Protein kinase 7 (PK7), Plasmodium falciparum 3D7 (PF3D7_0213400) (Q7YTF7 1-343): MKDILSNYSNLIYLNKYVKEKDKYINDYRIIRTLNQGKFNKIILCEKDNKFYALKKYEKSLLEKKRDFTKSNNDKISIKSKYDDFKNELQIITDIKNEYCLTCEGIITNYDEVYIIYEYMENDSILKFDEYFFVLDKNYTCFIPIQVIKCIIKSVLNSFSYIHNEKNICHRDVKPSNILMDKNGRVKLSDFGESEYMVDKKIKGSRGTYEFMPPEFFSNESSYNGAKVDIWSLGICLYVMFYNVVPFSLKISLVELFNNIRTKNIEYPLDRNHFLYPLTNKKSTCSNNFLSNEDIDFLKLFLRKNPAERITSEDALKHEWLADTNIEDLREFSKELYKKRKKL
Chain of Calcium-dependent protein kinase 1 (Plasmodium falciparum (isolate 3D7)) (P62344 whole entry, looked up): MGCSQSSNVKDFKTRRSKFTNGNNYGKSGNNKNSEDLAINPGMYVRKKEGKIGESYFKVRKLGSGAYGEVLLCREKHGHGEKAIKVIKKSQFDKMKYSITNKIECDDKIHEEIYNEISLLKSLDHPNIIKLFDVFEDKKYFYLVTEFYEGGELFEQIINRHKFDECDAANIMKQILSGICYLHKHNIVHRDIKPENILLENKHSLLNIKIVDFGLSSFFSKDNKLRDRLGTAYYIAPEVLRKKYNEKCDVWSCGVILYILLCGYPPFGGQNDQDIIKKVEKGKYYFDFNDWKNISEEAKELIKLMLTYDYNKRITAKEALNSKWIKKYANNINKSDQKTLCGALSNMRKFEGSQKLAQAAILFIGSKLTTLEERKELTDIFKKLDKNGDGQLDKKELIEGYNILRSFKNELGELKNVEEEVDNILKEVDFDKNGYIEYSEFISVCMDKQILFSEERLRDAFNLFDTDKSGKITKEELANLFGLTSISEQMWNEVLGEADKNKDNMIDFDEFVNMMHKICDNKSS
Chain of Plasmodium falciparum protein kinase 6 (PK6, PF3D7_1337100) (Q8IDW1 1-305): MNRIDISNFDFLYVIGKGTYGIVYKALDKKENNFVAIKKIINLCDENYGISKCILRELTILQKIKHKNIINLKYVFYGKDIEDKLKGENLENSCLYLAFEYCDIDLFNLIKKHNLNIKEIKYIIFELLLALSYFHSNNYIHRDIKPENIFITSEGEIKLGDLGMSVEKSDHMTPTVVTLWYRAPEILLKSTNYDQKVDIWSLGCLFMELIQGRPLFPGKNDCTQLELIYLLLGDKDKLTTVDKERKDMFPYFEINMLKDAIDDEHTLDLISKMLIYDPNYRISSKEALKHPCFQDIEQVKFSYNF

Compound | growth inhibition [1] | inhibition [2] | inhibition [3] [%] | growth inhibition [4] | outcome [5] | outcome [6] | outcome [7] | outcome [8]
N#Cc1ccc2c(c1)CN(CCC1CCC(NC(=O)c3cc4cnccc4[nH]3)CC1)CC2 (stereo not given) | 28% | 13% | -2 | 97% (active) | inactive | inactive | inactive | inactive
CC(=O)NC1=NC(C)(C)N(OCc2ccc(Cl)c(Cl)c2)C(NC(C)=O)=N1 | 97% (active) | 68% (active) | -5 | 94% (active) | inactive | inactive | inactive | inactive
Brc1cc2c(cc1C=NNc1nc(Nc3ccccc3)nc(Nc3ccccc3)n1)OCO2 | 32% | -7% | 1 | 100% (active) | inactive | inactive | inactive | inactive
COc1ccccc1CCNc1nc(C)cc(N[C@@H](Cc2ccccc2)C(=O)NCCOc2ccccc2)n1 | 76% (active) | 20% | 4 | 101% (active) | inactive | inactive | inactive | inactive
O=C(Nc1ccccc1F)NC1CCN(c2ccnc(Nc3ccc(F)cc3)n2)CC1 | 63% (active) | 13% | -4 | 99% (active) | inactive | inactive | inactive | inactive
CC1=C(C(=O)Nc2cc3cn[nH]c3cc2F)C(c2cccc(O)c2F)CC(=O)N1 (stereo not given) | 98% (active) | 1% | -2 | 97% (active) | inactive | inactive | inactive | inactive
O[C@@H](c1cccc2ccccc12)[C@@H]1CN(CCc2ccccc2)CC[C@@]1(O)c1ccccc1 | 101% (active) | -2% | -2 | 99% (active) | inactive | inactive | inactive | inactive
Cc1cccc2[nH]c(-c3cccc(-c4ccc(NC(=O)Cc5cnc[nH]5)cc4)c3)nc12 | 93% (active) | 4% | -3 | 101% (active) | inactive | inactive | inactive | inactive
COc1ccc(CNC2CCN(C)CC2)cc1-c1cccc(S(=O)(=O)NCc2ccccc2)c1 | 7% | 43% | -1 | 101% (active) | inactive | inactive | inactive | inactive
Nc1nc(N)c2c(ccc3c2ccn3Cc2cc3c(cc2Cl)OCO3)n1 | 94% (active) | 58% (active) | -5 | 95% (active) | inactive | inactive | inactive | inactive
